PubChem BioAssay AID720706 (Broad Institute, 2013)
Out of some 350,000 compounds screened, about 5,500 (1.6%) were called active.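 Rule for the calls: active = significant combined selectivity score with lowered wild-type GFP, culture density cut under 30%, mutant RFP and density less affected; inactive = any of these conditions unmet.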 For the sample, actives were picked, then their nearest neighbours and some compounds at random.

Experiment: GFP drop in mixed WT/humanized-ribosome E. coli culture – GFP/RFP fluorescence, OD600, single point, bacterial rRNA inhibitor project, primary screen (AID 720706)
Conditions: E. coli WT GFP vs humanized-ribosome RFP mutants, 24 h; GFP signal change (wild-type ribosome): stronger effect = lower value, DMSO median 0, no signal -100; OD600 change: measured here: OD600 growth, DMSO median 0, no signal -100; RFP signal change: measured here: RFP humanized mutant strains, DMSO median 0, no signal -100, concentration not given here

SMILES	GFP signal change (wild-type ribosome)	OD600 change	RFP signal change
COc1ccc(NC(=O)Nc2cccc3c2O[C@@H](CN(C)S(=O)(=O)c2cn(C)cn2)[C@H](C)CN([C@@H](C)CO)C3=O)cc1	-1.33% (inactive)	-1.5%	-0.415%
CCCN(C)C[C@H]1OCCCC[C@@H](C)Oc2ccc(NC(=O)Nc3ccc(F)cc3)cc2C(=O)N([C@@H](C)CO)C[C@H]1C	-3.85% (inactive)	-9.95%	3.72%
C=CCNC(=O)c1ccccc1NC(=O)c1ccc(Cl)c(S(=O)(=O)Nc2cccc(C)c2C)c1	-40% (active)	-4.93%	9.21%
Cc1onc(-c2ccccc2Cl)c1C(=O)OCc1nnc(-c2ccccc2)o1	-1.78% (inactive)	-40.3%	-4.01%
COc1cccc(C(=O)c2cc3ccc(O)cc3oc2=O)c1	-30.5% (active)	-15%	1.31%
Cc1nc2ccccc2nc1N/N=C/c1ccc(O)cc1O	-17.1% (active)	-1%	6.07%
COc1ccc2c3c(n(C)c2c1)[C@H](CO)N(S(=O)(=O)c1ccc(C)cc1)CC31CCN(C(=O)c2ccccn2)CC1	-3.17% (inactive)	-3.75%	3.99%
CCOc1ccc2sc(NS(=O)(=O)c3ccc(N)cc3)nc2c1	-24.1% (active)	-5.58%	-5%
Cn1c(SCC(=O)c2cccs2)nnc1-c1ccco1	1.2% (inactive)	2.27%	0.555%
NC(=O)c1ccc(NC(=O)COC(=O)c2c3c(nc4ccccc24)/C(=C\c2ccc4c(c2)OCO4)CCC3)cc1	55.8% (inactive)	-19.8%	1.2%
COc1ccccc1CN1[C@H](CO)[C@H](c2ccccc2)C12CN(C(=O)c1ccccn1)C2	-7.66% (inactive)	-1.5%	11%
Cc1cc2cc(CN(Cc3cccs3)Cc3nnnn3CC3CCCO3)c(=O)[nH]c2cc1C (centres undefined)	-7.06% (inactive)	-4.84%	-2.86%
C[C@@H]1CN([C@H](C)CO)C(=O)c2cc(C#CC3CC3)cnc2O[C@H]1CN(C)C(=O)CC1CC1	0.803% (inactive)	4.53%	-4.43%
O=C(COC(=O)c1ccc(O)cc1O)c1ccc2c(c1)OCCO2	-13.2% (inactive)	-20.4%	0.835%
C(=N\Nc1ccc2ccccc2n1)/c1ccc2c(c1)OCO2	-21.9% (active)	16.6%	-0.634%
Cc1cc(C)cc(NC(=O)c2cccc(NC(=O)C3C4CC5OC(=O)C3C5C4)c2)c1 (centres undefined)	-21.2% (active)	-14.4%	6.04%
O=C(/C=C\c1cn(-c2ccccc2)nc1-c1cccs1)N1CCOCC1	-25.3% (active)	-11.3%	-10.9%
CCOC(=O)c1c(N)sc2c1CCCC2=O	1.16% (inactive)	-0.897%	-0.662%
C[C@@H]1CN([C@H](C)CO)C(=O)Cc2cc(NC(=O)Cn3cnnn3)ccc2O[C@@H]1CN(C)S(=O)(=O)c1ccc(F)cc1	4.41% (inactive)	-2.05%	0.611%
C[C@H](O)C#Cc1ccc([C@H]2[C@H](CO)N3CCCCN(C(=O)c4ccc(F)cc4)C[C@@H]23)cc1	4.08% (inactive)	14.8%	0.514%
O=[N+]([O-])c1ccccc1NCc1ccccc1Cl	-29.2% (active)	-20.4%	-10.2%

SMILES	GFP signal change (wild-type ribosome)	OD600 change	RFP signal change
O=S(=O)(N[C@@H]1CC[C@H](CCn2cc(C3(O)CCCC3)nn2)O[C@@H]1CO)c1ccc(Cl)cc1	1% (inactive)	-3.78%	-2.53%
CCC(CC)c1nnc(NC(=O)C2CCN(C(=O)c3ccco3)CC2)s1	-22.2% (active)	-16.6%	-5.86%
CC(=O)N1[C@@H]2c3ccc(-c4ccccc4)c(=O)n3C[C@@H]2[C@@H](CO)[C@@H]1C(=O)NCc1ccccc1F	1.92% (inactive)	0.235%	0.825%
CC(C)NC(=O)N(C)C[C@H]1Oc2ccc(NS(C)(=O)=O)cc2C(=O)N(C)C[C@@H]1C	2.01% (inactive)	2.51%	-2.3%
O=C(Nc1nnc(Cc2ccc(Cl)cc2)s1)c1ccncc1	-25.9% (active)	0.397%	10.4%
COc1ccccc1CNC(=O)C[C@@H]1CC[C@@H]2[C@@H](COc3ccc(NC(=O)Nc4ccc(F)c(F)c4)cc3C(=O)N2C)O1	-9.44% (inactive)	-10.3%	-1.71%
O=C(Nc1ccc(C(F)(F)F)cc1)c1cccc(-n2cnnn2)c1	-24.6% (active)	-17.2%	-9.02%
CO[C@H]1CC[C@@H]2CCOc3c(C#N)cccc3C(=O)N(C)C[C@H](C)C(=O)N(C)C[C@H]1O2	3.92% (inactive)	-1.31%	-1.65%
O=C1N[C@H](Cc2ccccc2)COCc2cn(nn2)CC[C@@H]1Cc1ccc(-c2ccccc2)cc1	-0.275% (inactive)	6.34%	-4.54%
COc1ccc2oc(=O)cc(CN3CCOCC3)c2c1	18.2% (inactive)	14.8%	0.523%
COc1ccc(OC)c(-c2csc(NC(=O)C3=NNC(=O)CC3)n2)c1	-21.6% (inactive)	-29.6%	-5.17%
C[C@@H]1CN([C@H](C)CO)C(=O)c2cc(C#CCN(C)C)cnc2O[C@H]1CN(C)C(=O)NC1CCCC1	3.54% (inactive)	11.4%	-1.39%
COc1ccc(CCNC(=O)Cc2ccc(C)cc2)cc1OC	1.64% (inactive)	11.3%	-4.01%
Cc1noc(C)c1S(=O)(=O)Nc1ccc2c(c1)C(=O)N([C@H](C)CO)C[C@H](C)[C@H](CN(C)C(=O)CCC(F)(F)F)OCCCC[C@H](C)O2	-2.98% (inactive)	-4.46%	0.03%
Cc1ccccc1NC(=O)CCOc1ccccc1	6.54% (inactive)	-4.25%	2.04%
O=C(Nc1ccc(C(F)(F)F)cc1)N[C@@H]1CC[C@H](CCNC(=O)c2ccccc2F)O[C@@H]1CO	-6.45% (inactive)	-10.8%	3.96%
C[C@@H]1CN(C)C(=O)c2cc([N+](=O)[O-])ccc2O[C@@H]1CN(C)C(=O)OC(C)(C)C	-2.71% (inactive)	7.21%	-0.0835%
NC(=O)c1ccccc1N(Cc1ccccc1)S(=O)(=O)c1ccccc1	-4.05% (inactive)	-16.6%	-0.699%
CCC(C)CN1C(=O)CN(S(C)(=O)=O)CC1(C)C(=O)Nc1ccc2c(c1)OCCO2 (centres undefined)	11.4% (inactive)	6.25%	0.462%
CCNC(=O)c1cccc(NC(=O)C2CC(=O)N(CCc3ccccc3)C2)c1 (centres undefined)	8.73% (inactive)	3.98%	1.88%
COC(=O)C[C@@H]1C[C@H]2c3cc(NC(=O)NC4CCCC4)ccc3O[C@H]2[C@H](CO)O1	-0.054% (inactive)	-2.88%	1.29%

SMILES	GFP signal change (wild-type ribosome)	OD600 change	RFP signal change
Cc1c(C(=O)NCC2CCCO2)sc2nc(-c3ccccc3)cn12 (centres undefined)	-4.79% (inactive)	-21.2%	-7.98%
COc1ccc2c3c([nH]c2c1)[C@@H](CO)N(C(=O)C1CC1)CC31CCN(Cc2nccs2)CC1	-6.7% (inactive)	-0.445%	-3.97%
Cc1ccc(-n2c(SCC(=O)Nc3ncc(Cl)cc3Cl)nc3ccccc32)cc1	-23.3% (inactive)	-16.7%	11.6%
COCCNC(=O)C[C@@H]1C[C@@H]2c3cc(NS(=O)(=O)c4ccccc4)ccc3O[C@@H]2[C@H](CO)O1	1.27% (inactive)	4%	-0.545%
COc1ccc(S(=O)(=O)Nc2ccc3c(c2)CC(=O)N([C@@H](C)CO)C[C@@H](C)[C@@H](CN(C)Cc2ccc(C(=O)Nc4ccccc4N)cc2)O3)cc1	-5.01% (inactive)	-12%	2.02%
O=S1(=O)CC(N2CCN(Cc3ccccc3F)CC2)CN1Cc1cn(Cc2ccccc2)nn1 (centres undefined)	15% (inactive)	11.5%	0.47%
CCCNC(=O)C[C@H]1CC[C@H]2[C@@H](COC[C@H](O)CN2C(=O)Nc2c(C)noc2C)O1	-3% (inactive)	7.33%	-4.75%
CCOC(=O)C(C)n1nc(-c2ccccc2)c2ccccc2c1=O (centres undefined)	2% (inactive)	4.27%	-0.337%
C[C@@H]1CN([C@H](C)CO)C(=O)c2cccc(NS(=O)(=O)c3ccc(F)cc3)c2O[C@@H]1CN(C)S(=O)(=O)c1ccc(Cl)cc1	-1.76% (inactive)	-16.2%	-1.81%
Cc1cc(NC(=O)c2cc3ccccc3o2)no1	-2.45% (inactive)	5.97%	7.13%
COc1ccc(S(=O)(=O)Nc2ccc3c(c2)CC(=O)N([C@@H](C)CO)C[C@H](C)[C@@H](CN(C)Cc2ccc(C(=O)O)cc2)O3)cc1	-0.025% (inactive)	-7.85%	-0.315%
CC(C)NC(=O)N(C)C[C@H]1Oc2ccc(N)cc2C(=O)N(C)C[C@@H]1C	0.734% (inactive)	6.88%	-0.42%
CCc1nnc(NC(=O)C2CCN(C(=O)c3ccccc3C)CC2)s1	6.89% (inactive)	6.36%	0.577%
COc1ccccc1NC(=O)N[C@H]1CC[C@@H](CCn2cc(C3(O)CCCC3)nn2)O[C@@H]1CO	-0.097% (inactive)	0.829%	-2.3%
CCN(CC)S(=O)(=O)c1cc(C(=O)Nc2cc(S(=O)(=O)N3CCOCC3)ccc2N2CCCC2)ccc1F	-10.4% (inactive)	-14.8%	1.19%
COCC#Cc1cnc2c(c1)C(=O)N([C@H](C)CO)C[C@@H](C)[C@@H](CN(C)Cc1ccccc1F)O2	4.01% (inactive)	9.71%	-0.92%
CCOC(=O)C1C(=O)NCC1c1ccccc1 (centres undefined)	8.68% (inactive)	-9.73%	1%
CC1(C)CN(CCc2ccccc2)C(=O)[C@H]1CC(=O)Nc1ccc(Br)cc1	-6.21% (inactive)	0.615%	-0.505%
CC1(C(=O)O)CCC(C(=O)Nc2ccc(Cl)c(Cl)c2)C1(C)C (centres undefined)	-23.4% (active)	-16.1%	-7.62%
Cc1ccc2sc(NNC(=O)c3ccc4c(c3)OCCO4)nc2c1C	-7.09% (inactive)	-13.5%	7.46%
CCCC#Cc1ccc([C@H]2[C@@H](CO)N3CCCCN(S(=O)(=O)Cc4ccccc4)C[C@H]23)cc1	-54.1% (inactive)	-75.8%	-7.77%
